Test results reported in the supplement of paper PMC6522484.
± gives the standard deviation of the averaged measurements.

Tests used:
DLD1 [1] = experiment: cell viability (CellTiter-Glo) relative to plate median (fraction of plate median); higher = more viable cells; details: 5 µM; treatment time 24 h; reporter: 7TFP
Method in brief: (§1)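 Colorectal cancer cells stably transduced with lentiviral TCF/Wnt firefly luciferase reporters were seeded in 384-well plates and dosed 24 h later with library compounds at a final 5 µM for 24 h. Firefly luciferase or CellTiterGlo luminescence was then read on a Tecan F500 from parallel plates. Signals were normalised per well to the plate median without log transformation, additively in webcellHTS2, and averaged over two independent replicates.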

HCT116 = experiment: as above; details: 5 µM; treatment time 24 h; reporter: TCF4/Wnt
Method in brief: as §1

SW480 [2] = experiment: as above; details: 5 µM; treatment time 24 h; reporter: 7TFP
Method in brief: as §1

DLD1 [3] = experiment: TCF/Wnt firefly luciferase reporter signal relative to plate median (fraction of plate median); higher = higher Wnt reporter signal; details: 5 µM; treatment time 24 h; reporter: 7TFP
Method in brief: as §1

SW480 [4] = experiment: as above; details: 5 µM; treatment time 24 h; reporter: 7TFP
Method in brief: as §1

SMILES | cell viability (DLD1 [1]) | cell viability (HCT116) | cell viability (SW480 [2]) | TCF/Wnt firefly luciferase reporter signal (DLD1 [3]) | TCF/Wnt firefly luciferase reporter signal (SW480 [4])
CC(=O)CC(=O)CCC(=O)O | 1.02 ± 0.11 | 0.996 ± 0.12 | 0.935 ± 0.033 | 0.844 ± 0.13 | 0.939 ± 0.02
CC(=O)O[C@@H]1CC2C(C)(CC[C@H](O)C2(C)C)C2CC[C@]3(C)C(=CC(=O)O[C@H]3c3ccoc3)C21C (stereo partly drawn) [3beta-HYDROXYDEOXODIHYDRODEOXYGEDUNIN] | 1 ± 0.028 | 0.963 ± 0.081 | 1.02 ± 0.028 | 1.15 ± 0.12 | 1.12 ± 0.014
CN(C)CC/C=C1/c2ccccc2Sc2ccc(Cl)cc21 | 0.835 ± 0.21 | 0.98 ± 0.019 | 0.934 ± 0.016 | 1.07 ± 0.042 | 0.967 ± 0.061
Nc1ccc(S(N)(=O)=O)cc1 | 1.04 ± 0.081 | 0.975 ± 0.031 | 1.065 ± 0.0071 | 1.04 | 1.02 ± 0.073
Cc1ccc2c(c1)CC[C@H]1CC(=O)CC[C@]21C | 1.03 ± 0.035 | 1.05 ± 0.097 | 0.9365 ± 0.0021 | 0.941 ± 0.13 | 0.957 ± 0.0028
CC1=CC(=O)C(C(C)C)=CC1=O | 1.04 ± 0.057 | 1.03 ± 0.054 | 1.05 ± 0.014 | 1.09 ± 0.11 | 1.1 ± 0.064
CN(C)CCCC1(c2ccc(F)cc2)OCc2cc(C#N)ccc21 (stereo not given) | 1.02 ± 0.044 | 1.01 ± 0.061 | 0.996 ± 0.048 | 0.964 ± 0.0014 | 1.01 ± 0.1
NC(CO)C(=O)NNCc1ccc(O)c(O)c1O (stereo not given) | 1.03 ± 0.028 | 1.07 ± 0.13 | 1.02 ± 0.021 | 1.07 ± 0.021 | 1.08 ± 0.021
CC[C@H]1OC(=O)[C@H](C)[C@@H](O[C@H]2C[C@@](C)(OC)[C@@H](O)[C@H](C)O2)[C@H](C)[C@@H](O[C@@H]2O[C@H](C)C[C@H](N(C)C)[C@H]2O)[C@](C)(O)C[C@@H](C)C(=O)[C@H](C)[C@@H](O)[C@]1(C)O | 1.01 ± 0.05 | 0.986 ± 0.034 | 1 ± 0.028 | 0.924 ± 0.09 | 0.874 ± 0.051
Cc1ccc(C(=O)c2ccc(CC(=O)O)n2C)cc1 | 0.981 ± 0.098 | 1.01 ± 0.023 | 1 ± 0.053 | 1.07 ± 0.05 | 1.06 ± 0.064
COC1=CC(=O)C(C(=O)c2ccccc2)=CC1=O | 0.965 ± 0.015 | 0.991 ± 0.028 | 0.975 ± 0.028 | 1.03 ± 0.09 | 1.04 ± 0.063
COc1c(N2CCNC(C)C2)c(F)cc2c(=O)c(C(=O)O)cn(C3CC3)c12 (stereo not given) | 0.925 ± 0.18 | 0.911 ± 0.082 | 0.966 ± 0.048 | 0.933 ± 0.081 | 0.906 ± 0.041
CC(C)Cn1c(=O)n(C)c(=O)c2nc[nH]c21 | 0.956 ± 0.048 | 1.04 ± 0.05 | 0.9585 ± 0.0092 | 0.972 ± 0.054 | 0.987 ± 0.018
CCN(CC)CCOC(=O)c1ccc(N)cc1 | 1.01 ± 0.12 | 1.05 ± 0.028 | 1.03 ± 0.021 | 1.09 ± 0.092 | 1.06 ± 0.014
C=CC1=C(C(=O)O)N2C(=O)[C@@H](NC(=O)/C(=N\O)c3csc(N)n3)[C@H]2SC1 | 0.911 ± 0.11 | 1.04 ± 0.1 | 0.963 ± 0.025 | 0.941 ± 0.052 | 0.969 ± 0.072
C=C(C)[C@@H]1C[C@H]2O[C@](O)(C/C(C)=C\C(=O)/C=C(/C)C[C@@H]3OC(=O)[C@]24O[C@@H]34)[C@H]1O [bipinnatolide F] | 1.02 ± 0.028 | 0.943 ± 0.018 | 0.94 ± 0.074 | 1.01 ± 0.059 | 0.994 ± 0.023
C[C@@H]1CC[C@H]2C(C(=O)O)=C[C@@H]3[C@@H](O)C(C)(C)C[C@@]132 [Pentalenic acid] | 0.966 ± 0.019 | 0.941 ± 0.016 | 1.02 ± 0.042 | 0.794 ± 0.13 | 0.98 ± 0.16
COC(=O)C[C@H]1C2(C)CC34OC5(C)O[C@@]6([C@H](OC(C)=O)C(OC(C)=O)[C@]7(C)C(/C(=C(/O)C(C)C)C(=O)O[C@H]7c7ccoc7)[C@@]6(O5)[C@H](OC(C)=O)[C@@]3(O)C2OC(=O)C(C)C)[C@]14C (stereo not given in full) | 1.02 ± 0.021 | 0.959 ± 0.1 | 1.01 ± 0.021 | 1.05 ± 0.14 | 1.08
CC(C)[C@H](N)C(=O)OCCOCn1cnc2c(=O)nc(N)[nH]c21 | 1.01 ± 0.028 | 0.879 ± 0.12 | 0.938 ± 0.0071 | 0.969 ± 0.16 | 0.876 ± 0.11
CC(C)COCC(CN(Cc1ccccc1)c1ccccc1)N1CCCC1 (stereo not given) | 1.06 ± 0.088 | 1 ± 0.064 | 1.02 ± 0.06 | 0.901 ± 0.084 | 0.937 ± 0.085
C=C1c2cccc(O)c2C(=O)C2=C(O)[C@]3(O)C(=O)C(C(N)=O)=C(O)[C@@H](N(C)C)[C@@H]3[C@@H](O)[C@H]12 | 0.968 ± 0.0014 | 0.928 ± 0.13 | 0.969 ± 0.073 | 1.06 ± 0.26 | 1.11 ± 0.064
O=c1cc(-c2ccc(O)cc2)oc2cc(O[C@@H]3O[C@H](CO)[C@@H](O)[C@H](O)[C@H]3O[C@@H]3OC[C@](O)(CO)[C@H]3O)cc(O)c12 | 0.959 ± 0.052 | 1.04 ± 0.057 | 1 ± 0.021 | 1.045 ± 0.0071 | 1.04 ± 0.057
CCN1CCN(c2cc3c(cc2F)c(=O)c(C(=O)O)cn3C2CC2)CC1 | 1.01 ± 0.05 | 0.907 ± 0.038 | 0.921 ± 0.03 | 1.05 ± 0.074 | 0.9395 ± 0.005
C[C@H](N)CO | 0.911 ± 0.034 | 0.902 ± 0.047 | 0.93 ± 0.035 | 0.908 ± 0.058 | 1.12 ± 0.092
O=C1C=C2CC3(O)COc4cc(O)ccc4C3=C2C=C1O (stereo not given) | 1.02 ± 0.11 | 1.06 ± 0.12 | 0.98 ± 0.016 | 1.015 ± 0.0071 | 1.02
CC1=C(C/C=C(\C)CCC[C@H](C)CCC[C@H](C)CCCC(C)C)C(=O)c2ccccc2C1=O | 0.9945 ± 0.00071 | 0.988 ± 0.06 | 0.998 ± 0.045 | 0.819 ± 0.03 | 0.92 ± 0.064
